Measured values: PubChem BioAssay (NCATS)
Results filed as inconclusive are left out. Where a call stands in place of a potency, no number is given. The source made the active and inactive calls. The call rests on the fitted dose curve; in most records, active means well fitted curve in the direction sought with a large enough effect; inconclusive means small, poorly fitted or top-dose-only effect, or another doubt; inactive means no such curve, though single readings can be large; an effect the other way counts as inactive or inconclusive.

Test: Identifying Small Molecule Inhibitors of Pancreatic Cancer Stem Cells (Panc1, Adherent) (AID 1259362); further: potency means the concentration at half of the fitted maximal effect
Conditions: viability
Outline: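 After a 4 h attachment period, compounds were pinned into wells and cultures held 48 h under standard incubator conditions. Viability was then measured as CellTiter-Glo luminescence following 10 min at room temperature.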

Row | Compound | Potency
1 | NC1(c2ccc(-c3nc4ccn5c(=O)[nH]nc5c4cc3-c3ccccc3)cc2)CCC1 | 20900 nM (active)
2 | COc1cc2nc(N3CCCN(C)CC3)nc(NC3CCN(Cc4ccccc4)CC3)c2cc1OC | 2350 nM (active)
3 | CC(C)C[C@H](NC(=O)[C@H](CCc1ccccc1)NC(=O)CN1CCOCC1)C(=O)N[C@@H](Cc1ccccc1)C(=O)N[C@@H](CC(C)C)C(=O)[C@@]1(C)CO1 | 26.4 nM (active)

Test: P-glycoprotein substrates identified in KB-3-1 adenocarcinoma cell line, qHTS therapeutic library screen (AID 1346986); further: nearly all actives have a fitted effect of over 60% in size
Conditions: KB-3-1 parental cells viability, CellTiter-Glo, 72 h; at 44.5 µM (top of the series)
Outline: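 Resistance attributable to P-gp was assessed by comparing AC50 in KB-8-5-11 with parental KB-3-1 and by tariquidar reversal. Cells were exposed 72 h and viability read by CellTiter-Glo.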

Row | Compound | outcome
4 | O=C(O)c1cn(C2CC2)c2cc(N3CCNCC3)c(F)cc2c1=O | inactive
5 | Cc1cccc(N(C)C(=S)Oc2ccc3ccccc3c2)c1 | inactive
6 | CNS(=O)(=O)CCc1ccc2[nH]cc(C3CCN(C)CC3)c2c1 | inactive
7 | NC(=O)c1cccc(N)c1 | inactive
8 | Cc1noc(NS(=O)(=O)c2ccc(N)cc2)c1C | inactive
9 | COc1c(N2CCNC(C)C2)c(F)cc2c(=O)c(C(=O)O)cn(C3CC3)c12 (configuration not stated) | inactive
10 | CC1=C(C(=O)O)N2C(=O)[C@@H](NC(=O)C(N)c3ccccc3)[C@H]2SC1 (some centres not stated) | inactive
11 | Cc1ccnc2c1NC(=O)c1cccnc1N2C1CC1 | inactive
12 | COc1cnc(NS(=O)(=O)c2ccc(N)cc2)nc1 | inactive
13 | CCn1cc(C(=O)O)c(=O)c2cc(F)c(N3CCNCC3)cc21 | inactive
14 | COc1cc(NS(=O)(=O)c2ccc(N)cc2)nc(OC)n1 | inactive
15 | CCOCC(O)COc1ccc(NC(=O)CC[S+](C)C)cc1 (configuration not stated) | inactive
16 | CCN(CC)CCn1c(=O)c(Cc2ccc(OC)cc2)nc2ccccc21 | inactive
17 | CCN1CCCC1CNC(=O)c1cc(S(N)(=O)=O)ccc1OC (configuration not stated) | inactive
